Values joined by “and” are separate entries in the source; they are usually repeats but may differ in a detail not shown here. Equal entries are not always repeated. Records with an inconclusive call do not appear. Active and inactive are the calls of the source. Unless noted, calls come from the whole dose curve; as a rule, active = well fitted curve in the direction sought with a large enough effect in the repeat runs; inconclusive = weak or mixed curves; inactive = no such curve, though single readings can be large; an effect the other way counts as inactive or inconclusive.

Experimental findings from PubChem BioAssay (Tox21) are described below.

Test [1] can be described thus: qHTS assay to identify small molecule antagonists of the thyroid receptor (TR) signaling pathway (AID 743065). Note: nearly all actives have a fitted effect of over 55% in size. Note: potency is the fitted concentration of half-maximal effect. The method in brief: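 Antagonism measured as loss of luciferase signal in GH3 cells stably carrying a TRE-luciferase reporter, co-treated with compound and T3 (1 nM final) for 23.5 h at 37 C. Viability was read in the same well by CellTiter-Fluor.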
(In general: qHTS replaces the single test concentration by a dilution series.)

The subject of test [2] is thyroid hormone receptor (rat, GH3 cells). Kind of test: qHTS assay to identify small molecule agonists of the thyroid receptor (TR) signaling pathway (AID 743066; calls by dose curve).
In test [3] the target is Estrogen receptor (Homo sapiens) (UniProt P03372). Kind of test: qHTS assay to identify small molecule antagonists of the estrogen receptor alpha (ER-alpha) signaling pathway (AID 743069; active = well fitted curve in the direction sought with a large enough effect in the signal ratio in the repeat runs, not every such curve was filed as active; the % refers to the signal ratio). The essentials:
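Compound effects are measured against 17beta-estradiol stimulation in HEK293 cells with a UAS-controlled beta-lactamase reporter for ER-alpha. Exposure lasts 18 hr at 37C; LiveBLAzer B/G FRET substrate follows for 2 hr at room temperature.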

Test [4] can be described thus: qHTS assay to identify small molecule antagonists of the estrogen receptor alpha (ER-alpha) signaling pathway - cell viability counter screen (AID 743074; calls by dose curve;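 note: HEK293 cells carrying ER-alpha-UAS-bla reporter stimulated with 17beta-estradiol; nearly all actives have a fitted effect of over 45% in size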).
In test [5] the target is Estrogen receptor (Homo sapiens) (UniProt P03372). Kind of test: qHTS assay to identify small molecule agonists of the estrogen receptor alpha (ER-alpha) signaling pathway (AID 743075; calls by dose curve).
The target is the same in test [6]. Description: qHTS assay to identify small molecule agonists of the estrogen receptor alpha (ER-alpha) signaling pathway using the BG1 cell line (AID 743079). Note: nearly all actives have a fitted effect of over 20% in size. Note: potency is the fitted concentration of half-maximal effect.
Test [7] can be described thus: qHTS assay to identify small molecule antagonists of the estrogen receptor alpha (ER-alpha) signaling pathway using the BG1 cell line (AID 743080; calls by dose curve;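 note: BG1 cells stimulated with 17beta-estradiol alongside compound; series mostly up to about 70 µM; nearly all actives have a fitted effect of over 25% in size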). The method in brief: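 Luminescence from a 4×ERE-luciferase reporter in BG1-Luc-4E2 cells served as read-out. Cells, pre-cultured 5 days in stripped-serum phenol-red-free medium, were exposed to compound with 17beta-estradiol co-stimulation for 21.5 h at 37 C.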

The next test concerns the target Aromatase (Homo sapiens) (UniProt P11511). Kind of test: qHTS assay to identify aromatase inhibitors (AID 743083). Note: nearly all actives have a fitted effect of over 55% in size. Note: potency is the fitted concentration of half-maximal effect.
The nature of test [8]: qHTS assay to identify aromatase inhibitors - cell viability counter screen (AID 743084).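 Note: cells stimulated with testosterone during compound exposure; nearly all actives have a fitted effect of over 55% in size.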 Note: potency is the fitted concentration of half-maximal effect.
Test [9] addresses Aryl hydrocarbon receptor (Homo sapiens) (UniProt P35869). Description: qHTS assay to identify small molecule that activate the aryl hydrocarbon receptor (AhR) signaling pathway (AID 743085).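 For activation: HG2L7.5c1 human HepG2 liver cells with stably integrated DRE-driven firefly reporter; series mostly up to about 70 µM.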 Note: nearly all actives have a fitted effect of over 15% in size. Note: potency is the fitted concentration of half-maximal effect. The method in brief: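 Luminescence read-out: ONE-Glo reagent, 30 min at room temperature, in HG2L7.5c1 HepG2 reporter cells treated 24 h at 37C. Viability was measured beforehand by CellTiter-Fluor fluorescence after 30 min at 37C.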

Test [10] can be described thus: qHTS assay to identify small molecule that activate the aryl hydrocarbon receptor (AhR) signaling pathway - cell viability counter screen (AID 743086). Note: series mostly up to about 70 µM; nearly all actives have a fitted effect of over 45% in size. The essentials: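 Cytotoxicity counter screen: CellTiter-Fluor signal (30 min, 37 C) in 4000 HepG2 cells/well carrying the DRE-luciferase reporter, following 24 h compound exposure at 37 C.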
The nature of test [11]: qHTS assay to identify small molecule antagonists of the peroxisome proliferator-activated receptor gamma (PPARg) signaling pathway - cell viability counter screen (AID 743194). Note: nearly all actives have a fitted effect of over 55% in size. Note: potency is the fitted concentration of half-maximal effect. The essentials:
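Viability was measured as CellTiter-Glo luminescence in GeneBLAzer PPARg UAS-bla HEK293H cells. These cells had been exposed 17 h at 37 C to compounds together with rosiglitazone at 50 nM final, with the beta-lactamase readout taken in the same wells.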

The nature of test [12]: qHTS assay for small molecule agonists of the antioxidant response element (ARE) signaling pathway (AID 743202; active = well fitted activation curve with a large enough effect in the signal ratio in the repeat runs, not every such curve was filed as active; the % refers to the signal ratio; note: potency is the fitted concentration of half-maximal effect). The method in brief: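 An ARE-responsive beta-lactamase gene stably integrated in HepG2 cells serves as reporter. After 5 h plating and 16 h compound incubation at 37 C, fluorescence of the B/G FRET substrate was measured.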
Test [13] can be described thus: qHTS assay for small molecule activators of the heat shock response signaling pathway - cell viability counter screen (AID 743209). Note: nearly all actives have a fitted effect of over 50% in size. Note: potency is the fitted concentration of half-maximal effect. The essentials: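 CellSensor HSE-bla HeLa cells, plated overnight at 37 C/5% CO2, were exposed to compounds in DMSO for 5 h at 37 C. Viability was then read in the same wells by CellTiter-Glo luminescence after 30 min at room temperature.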

The nature of test [14]: qHTS assay for small molecule activators of the heat shock response signaling pathway (AID 743210; active = well fitted activation curve with a large enough effect in the signal ratio in the repeat runs, with a control signal flat, not every such curve was filed as active; the % refers to the signal ratio;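 note: HeLa cells with beta-lactamase reporter driven by heat shock elements; series mostly up to about 63 µM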). The method in brief: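 In HSE-bla HeLa cells, 5 h compound incubation (37 C) precedes addition of LiveBLAzer B/G substrate; after 2.5 h at room temperature, fluorescence intensity indicates reporter induction.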
Test [15] is described as follows: qHTS assay to identify small molecule antagonists of the estrogen receptor alpha (ER-alpha) signaling pathway using the BG1 cell line - cell viability counter screen (AID 743081).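 Note: compound given together with 17beta-estradiol as the ER stimulus; nearly all actives have a fitted effect of over 45% in size.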 Note: potency is the fitted concentration of half-maximal effect.
Test [16] concerns the target Peroxisome proliferator-activated receptor gamma (Homo sapiens) (UniProt P37231). Description: qHTS assay to identify small molecule agonists of the peroxisome proliferator-activated receptor gamma (PPARg) signaling pathway (AID 743094; active = well fitted activation curve with a large enough effect in the signal ratio in the repeat runs, not every such curve was filed as active; the % refers to the signal ratio). The essentials: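 GeneBLAzer PPARg UAS-bla HEK293H cells carrying a stably integrated beta-lactamase reporter were pre-incubated 5 h at 37C, then exposed to compounds in DMSO for 17 h at 37C; LiveBLAzer B/G FRET substrate was added for 1 h at room temperature and fluorescence read.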

A short description of test [17]: qHTS assay for small molecule agonists of the antioxidant response element (ARE) signaling pathway - cell viability counter screen (AID 743203; calls by dose curve; note: nearly all actives have a fitted effect of over 55% in size; note: potency is the fitted concentration of half-maximal effect). The essentials:
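CellSensor ARE-bla HepG2 cells, 2,000 per well, rested 5 hrs at 37C/5% CO2, then exposed to compound in DMSO for 16 hrs; viability read as CellTiter-Glo luminescence after 30 min at room temperature, in the reporter wells.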

In test [18] the target is Peroxisome proliferator-activated receptor gamma (Homo sapiens) (UniProt P37231). Description: qHTS assay to identify small molecule antagonists of the peroxisome proliferator-activated receptor gamma (PPARg) signaling pathway (AID 743191; calls by dose curve; note: series mostly up to about 63 µM; nearly all actives have a fitted effect of over 30% in size). The method in brief:
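Beta-lactamase reporter under UAS control in HEK293H PPARg-bla cells; compound treatment 17 h at 37C. Read-out: fluorescence intensity after 1 h room-temperature incubation with LiveBLAzer B/G FRET substrate.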

Chain of Estrogen receptor (Homo sapiens) (P03372 whole entry, looked up): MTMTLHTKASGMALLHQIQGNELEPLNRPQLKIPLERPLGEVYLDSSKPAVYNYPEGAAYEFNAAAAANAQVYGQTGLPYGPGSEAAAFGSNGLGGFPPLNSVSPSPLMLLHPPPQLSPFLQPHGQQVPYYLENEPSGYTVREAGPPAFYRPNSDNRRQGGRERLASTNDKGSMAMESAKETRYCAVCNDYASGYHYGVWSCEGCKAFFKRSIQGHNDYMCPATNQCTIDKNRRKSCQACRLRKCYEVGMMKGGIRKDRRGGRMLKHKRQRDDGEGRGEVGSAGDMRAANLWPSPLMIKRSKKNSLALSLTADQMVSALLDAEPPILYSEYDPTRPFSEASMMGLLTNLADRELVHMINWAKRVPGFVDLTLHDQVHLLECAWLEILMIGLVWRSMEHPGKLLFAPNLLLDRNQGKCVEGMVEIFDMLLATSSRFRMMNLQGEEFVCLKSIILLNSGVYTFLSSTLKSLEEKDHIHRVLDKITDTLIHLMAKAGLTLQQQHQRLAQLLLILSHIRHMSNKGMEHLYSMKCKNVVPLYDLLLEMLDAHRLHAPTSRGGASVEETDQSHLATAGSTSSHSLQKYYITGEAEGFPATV
Chain of Aryl hydrocarbon receptor (Homo sapiens) (P35869 whole entry, looked up): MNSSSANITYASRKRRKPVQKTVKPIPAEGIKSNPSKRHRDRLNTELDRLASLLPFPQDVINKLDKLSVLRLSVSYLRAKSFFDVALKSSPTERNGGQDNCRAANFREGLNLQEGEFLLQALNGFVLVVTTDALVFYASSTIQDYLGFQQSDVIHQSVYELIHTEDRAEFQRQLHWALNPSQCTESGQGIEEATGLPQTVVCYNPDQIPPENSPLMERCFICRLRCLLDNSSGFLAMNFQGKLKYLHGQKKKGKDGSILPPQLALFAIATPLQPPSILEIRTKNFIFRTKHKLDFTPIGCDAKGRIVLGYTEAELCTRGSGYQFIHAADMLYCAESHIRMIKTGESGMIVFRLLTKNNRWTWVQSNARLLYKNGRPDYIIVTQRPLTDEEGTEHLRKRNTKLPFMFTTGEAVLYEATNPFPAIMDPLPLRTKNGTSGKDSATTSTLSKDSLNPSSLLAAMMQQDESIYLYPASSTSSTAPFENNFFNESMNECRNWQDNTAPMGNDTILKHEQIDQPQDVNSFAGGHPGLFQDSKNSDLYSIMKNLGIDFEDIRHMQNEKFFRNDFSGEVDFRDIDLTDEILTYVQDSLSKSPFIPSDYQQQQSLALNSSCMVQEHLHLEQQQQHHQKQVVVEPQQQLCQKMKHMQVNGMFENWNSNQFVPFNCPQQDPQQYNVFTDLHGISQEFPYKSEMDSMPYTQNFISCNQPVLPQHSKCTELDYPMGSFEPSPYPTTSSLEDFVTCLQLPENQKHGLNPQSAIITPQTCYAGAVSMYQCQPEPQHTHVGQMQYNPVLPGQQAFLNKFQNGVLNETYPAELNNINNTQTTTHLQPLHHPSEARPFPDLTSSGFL
Chain of Aromatase (Homo sapiens) (P11511 whole entry, looked up): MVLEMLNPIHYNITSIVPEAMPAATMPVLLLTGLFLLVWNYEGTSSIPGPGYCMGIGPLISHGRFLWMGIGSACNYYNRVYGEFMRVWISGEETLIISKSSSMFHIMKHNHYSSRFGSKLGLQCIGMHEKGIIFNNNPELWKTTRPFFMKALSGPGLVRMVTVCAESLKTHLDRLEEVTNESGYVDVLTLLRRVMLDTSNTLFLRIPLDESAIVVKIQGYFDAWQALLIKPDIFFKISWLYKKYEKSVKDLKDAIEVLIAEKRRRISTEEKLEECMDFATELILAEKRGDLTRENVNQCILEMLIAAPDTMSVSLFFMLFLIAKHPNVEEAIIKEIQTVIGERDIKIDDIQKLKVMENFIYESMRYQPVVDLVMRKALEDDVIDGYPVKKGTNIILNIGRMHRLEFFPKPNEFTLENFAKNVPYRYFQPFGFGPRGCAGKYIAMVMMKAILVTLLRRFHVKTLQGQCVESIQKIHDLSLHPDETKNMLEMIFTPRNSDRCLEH
Chain of Peroxisome proliferator-activated receptor gamma (Homo sapiens) (P37231 whole entry, looked up): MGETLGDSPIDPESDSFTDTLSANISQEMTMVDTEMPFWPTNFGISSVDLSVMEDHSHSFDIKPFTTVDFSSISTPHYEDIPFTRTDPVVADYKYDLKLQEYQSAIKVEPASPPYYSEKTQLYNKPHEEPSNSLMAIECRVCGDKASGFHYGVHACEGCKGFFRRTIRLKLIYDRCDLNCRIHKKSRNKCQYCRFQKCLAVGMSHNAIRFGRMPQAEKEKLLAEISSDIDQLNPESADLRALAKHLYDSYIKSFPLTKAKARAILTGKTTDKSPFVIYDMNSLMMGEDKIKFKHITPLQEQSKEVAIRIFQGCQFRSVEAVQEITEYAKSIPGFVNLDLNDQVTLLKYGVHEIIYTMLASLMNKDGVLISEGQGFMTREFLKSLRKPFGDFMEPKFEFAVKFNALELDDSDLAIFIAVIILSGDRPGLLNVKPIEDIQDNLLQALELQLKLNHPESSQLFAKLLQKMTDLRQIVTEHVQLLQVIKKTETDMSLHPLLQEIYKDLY

`CCN1C(=O)c2ccccc2C1Nc1ccc(OCCN2CCCCC2)cc1` (stereo not drawn): the Potency entry in [1], in [3], in test [4], in test [5], in test [6] and in test [7] was “inactive” throughout. Also, the Potency result (with Aromatase (Homo sapiens); in [8]; in [9]; in [10]; in test [11]; in [12]) was “inactive” throughout. Moreover, the Potency entry in test [13] and in test [14] was “inactive” in each case. For the same compound, the call in test [2] was inactive.
For the compound `CNc1ccc([N+](=O)[O-])cc1`, the Potency was 27.4 µM (active) in [1]; 34.4 µM (active) in [6]; 48.7 µM (active) in test [15]; 12.2 µM (active) in the test with Aromatase (Homo sapiens); 34.4 µM (active) in test [8]; 54.6 µM (active) in test [9]. Moreover, the Potency in test [13] is 12.3 µM (active). Further, in test [2], the compound was classed as inactive. Moreover, the Potency result in [3], in test [4], in [5], in test [11] and in test [12] was “inactive” throughout.
As for `CCOC(=O)Cn1cccc1-c1nc(-c2ccc(OC)cc2)c(-c2ccc(OC)cc2)s1`, the values for the Potency in test [1] and in [12] were 13.3 µM (active) and 7.5 µM (active), respectively. Besides, the outcome in test [2] was inactive. Further, the Potency result (in test [4]; in test [5]; in [6]; in test [7]; in test [15]; with Aromatase (Homo sapiens)) was “inactive” throughout. Moreover, the Potency entry in test [8], in [9], in [10], in test [16], in test [11] and in test [17] was “inactive” each time. Moreover, in test [13], the Potency result is “inactive”.
Consider `C[Si](Cl)(c1ccccc1)c1ccccc1`, for which the Potency result in [1], in test [3], in test [4], in test [5], in [6] and in test [7] was “inactive” in each case. In addition, the Potency entry in [15], in test [8], in test [9], in [11], in test [17] and in [13] was “inactive” in each case. In addition, the outcome in [2] was inactive.
Consider `O=C1c2ccccc2C(=O)N1SC1CCCCC1`, for which the Potency is 24.3 µM (active) and 15.4 µM (active) in test [1]; 43.2 µM (active) in the test with Aromatase (Homo sapiens); 27.3 µM (active) and 24.3 µM (active) in [8]; 54.9 µM (active) in test [11]; 48.5 µM (active) and 34.4 µM (active) in [17]; 54.9 µM (active) in test [13]. The call in test [2] was inactive. For the same compound, the Potency entry in [5], in test [6], in test [7], in test [15], in [9] and in test [10] was “inactive” each time.
Take `COc1cc(C)ccc1O`: the Potency result (in test [1]; in test [4]; in [6]; in test [7]; in the test with Aromatase (Homo sapiens); in test [8]) was “inactive” each time. Further, the Potency entry in test [9], in test [10], in test [18], in test [11], in test [12] and in [17] was “inactive” in each case. The Potency entry in test [13] and in test [14] was “inactive” in each case. In addition, the call in test [2] was inactive.
With `CC(=O)c1ccc(C(C)=O)cc1`, the Potency result (in test [1]; in test [4]; in test [15]; in the test with Aromatase (Homo sapiens); in [8]; in [9]) was “inactive” throughout. Further, the Potency result in test [10], in test [16], in test [12], in test [13] and in test [14] was “inactive” throughout. Besides, the result in test [2] was inactive.
With `CC(C)OC(=O)C(O)(CC(=O)O)CC(=O)O`, the Potency entry in test [1], in test [3], in test [4], in [5], in [6] and in [7] was “inactive” throughout. Further, the Potency entry (in test [15]; with Aromatase (Homo sapiens); in [8]; in [9]; in test [10]; in test [16]) was “inactive” throughout. Further, the Potency entry in [11], in [12], in [13] and in test [14] was “inactive” in each case.
